Data reported in PubChem BioAssay AID1159580 (chemical genetic matrix, 2015).
Where “and” joins values, the source holds several entries; their conditions need not be identical. Identical values can stand only once. Screen size: about 5,500 compounds; about 2,000 (36%) were called active. Not shown: some 18% with an inconclusive outcome. No stated cut-off is given here; in the data, active means normalized growth mostly below about 0.91 (no sharp cut-off); inconclusive means no clear call, values can overlap the other calls; inactive means mostly above about 0.92. Some of the results follow.

Test: chemical genetic growth profiling, strain panel (AID 1159580);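 further: tested at 20 µM; growth read once vehicle control cultures reached saturation at 30 °C; 1 = growth at the plate median or of vehicle wells; lower values mean less growth of the strain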
Settings: S. cerevisiae deletion strains, growth OD

Measured: normalized growth

NC(=O)c1cc[n+](CC2=C(C(=O)O)N3C(=O)C(NC(=O)C(c4ccccc4)S(=O)(=O)[O-])C3SC2)cc1 (centres undefined)
inactive: locus YAL013W, strain DEP1, hits give low values 0.983 | locus YAL021C, strain ccr4, hits give low values 1.01 | locus YAL026C, strain drs2, hits give low values 0.997 | locus YAL030W, strain snc1, hits give low values 1.01 | locus YBL061C, strain skt5, hits give low values 0.994 | locus YBR009C, strain hhf1, hits give low values 1.02 | locus YBR021W, strain FUR4, hits give low values 0.97 | locus YBR023C, strain chs3, hits give low values 0.997 | locus YBR171W, strain sec66, hits give low values 1 | locus YBR229C, strain ROT2, hits give low values 0.989 | locus YBR231C, strain swc5, hits give low values 1 | locus YBR279W, strain paf1, hits give low values 0.993 | locus YCL011C, strain gbp2, hits give low values 1.02 | locus YCL016C, strain dcc1, hits give low values 1.01 | locus YCL029C, strain bik1, hits give low values 0.992 | locus YCL069W, strain vba3, hits give low values 1.02 | locus YCR088W, strain abp1, hits give low values 0.987 | locus YDL005C, strain med2, hits give low values 0.998 | locus YDL035C, strain GPR1, hits give low values 0.989 | locus YDL040C, strain nat1, hits give low values 1 | locus YDL074C, strain BRE1, hits give low values 1.02 | locus YDL101C, strain DUN1, hits give low values 0.994 | locus YDL134C, strain PPH21, hits give low values 0.973 | locus YDL185W, strain tfp1, hits give low values 0.995 | locus YDL192W, strain arf1, hits give low values 0.984 | locus YDR001C, strain nth1, hits give low values 0.99 | locus YDR069C, strain doa4, hits give low values 0.98 | locus YDR101C, strain arx1, hits give low values 1 | locus YDR137W, strain rgp1, hits give low values 1.02 | locus YDR150W, strain NUM1, hits give low values 0.988 | locus YDR159W, strain sac3, hits give low values 0.997 | locus YDR162C, strain NBP2, hits give low values 0.981 | locus YDR195W, strain ref2 0.988 | locus YDR297W, strain sur2, hits give low values 1 | locus YDR318W, strain mcm21, hits give low values 0.986 | locus YDR334W, strain swr1, hits give low values 0.994 | locus YDR335W, strain msn5, hits give low values 0.984 | locus YDR388W, hits give low values 0.992 | locus YDR392W, strain spt3, hits give low values 1.04 | locus YDR502C, strain sam2, hits give low values 0.987 | locus YEL003W, strain gim4, hits give low values 0.985 | locus YEL037C, strain rad23, hits give low values 0.999 | locus YEL061C, strain CIN8 (second series), hits give low values 0.99 | locus YEL061C, strain CIN8, hits give low values 0.994 | locus YER015W, strain faa2, hits give low values 1.02 | locus YER016W, strain bim1, hits give low values 0.99 | locus YER110C, hits give low values 0.986 | locus YER111C, strain swi4, hits give low values 0.995 | locus YER155C, strain BEM2 (second series), hits give low values 0.986 | locus YER155C, strain BEM2, hits give low values 0.978 | locus YER167W, strain BCK2, hits give low values 0.98 | locus YFR010W, strain ubp6, hits give low values 0.974 | locus YGL078C, strain dbp3, hits give low values 0.988 | locus YGL086W, strain mad1, hits give low values 0.978 | locus YGL167C, strain pmr1, hits give low values 0.984 | locus YGL173C, strain kem1, hits give low values 1.01 | locus YGL227W, strain vid30, hits give low values 1.01 | locus YGL240W, strain doc1, hits give low values 0.997 | locus YGL248W, strain PDE1, hits give low values 0.976 | locus YGL253W, strain hxk2, hits give low values 0.992 | locus YGR078C, strain PAC10, hits give low values 1.01 | locus YGR135W, strain pre9, hits give low values 0.957 | locus YGR229C, strain SMI1, hits give low values 0.958 | locus YGR252W, strain gcn5, hits give low values 0.937 | locus YHR013C, strain ard1, hits give low values 1 | locus YHR027C, strain rpn1, hits give low values 1.01 | locus YHR030C, strain SLT2, hits give low values 0.986 and 1.08 | locus YHR079C, strain IRE1 (second series), hits give low values 0.996 | locus YHR079C, strain IRE1, hits give low values 1.11 | locus YHR094C, strain hxt1, hits give low values 0.984 | locus YHR129C, strain ARP1, hits give low values 0.988 | locus YHR142W, strain chs7, hits give low values 0.993 | locus YHR200W, strain rpn10, hits give low values 0.986 | locus YIL066C, strain RNR3, hits give low values 0.995 | locus YIL073C, strain SPO22, hits give low values 0.96 | locus YIL125W, strain kgd1, hits give low values 0.992 | locus YIR030C, strain dcg1, hits give low values 0.99 | locus YJL092W, strain hpr5, hits give low values 0.995 | locus YJL095W, strain BCK1 (second series), hits give low values 0.99 | locus YJL095W, strain BCK1, hits give low values 1.02 and 1.05 | locus YJL115W, strain asf1, hits give low values 0.988 | locus YJL129C, strain trk1, hits give low values 0.962 | locus YJL134W, strain LCB3, hits give low values 0.985 | locus YJL154C, strain vps35, hits give low values 0.998 | locus YJL164C, strain tpk1, hits give low values 1.02 | locus YJL166W, strain qcr8, hits give low values 1 | locus YJL168C, strain set2, hits give low values 0.998 | locus YJL187C, strain SWE1 (second series), hits give low values 1.01 | locus YJR043C, strain POL32, hits give low values 0.993
